# Test results from ChEMBL document CHEMBL3988442, “University of Dundee, Small-Polar-MMV Screening Library” (2021).
# Target: T1, Arginase-2, mitochondrial (Homo sapiens) (UniProt P78540)
# T1 sequence (whole entry): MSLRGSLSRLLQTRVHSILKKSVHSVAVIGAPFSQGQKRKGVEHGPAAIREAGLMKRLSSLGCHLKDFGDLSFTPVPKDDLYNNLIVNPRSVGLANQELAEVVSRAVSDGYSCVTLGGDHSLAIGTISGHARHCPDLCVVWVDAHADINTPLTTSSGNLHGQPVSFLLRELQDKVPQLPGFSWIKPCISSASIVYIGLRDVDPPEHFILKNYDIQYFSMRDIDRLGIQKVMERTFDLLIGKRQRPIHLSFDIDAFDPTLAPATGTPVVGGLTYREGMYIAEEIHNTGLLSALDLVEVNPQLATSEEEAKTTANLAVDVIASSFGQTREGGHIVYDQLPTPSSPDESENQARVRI
# Assay: in vitro enzyme assay to detect the production of urea directly proportional to the activity of Arginase II
# Format: functional
# Design: scale not given: in the data most compounds retested in dose-response had high values
# Settings: 30 µM
row,Compound,Percent Effect
1,OC(CN(Cc1ccccc1)Cc1ccon1)c1cccs1 (stereo not given),8.11%
2,CCn1c(NCc2cccnc2)nc2c(C)nn(C)c2c1=O,3.78%
3,CN(CC(=O)N1CCCC1c1noc(C2CC2)n1)S(C)(=O)=O (stereo not given),3.78%
4,CCCc1n[nH]cc1C(=O)NCC1COc2cc(OC)ccc2C1 (stereo not given),8.11%
5,CCCS(=O)(=O)N1C[C@H](N(C)Cc2ccco2)[C@@H]2OCCC[C@@H]21,11.3%
6,CCCn1c(NCCc2ccccc2)nc2c(C)nn(C)c2c1=O,1.62%
7,CN(C)C(=O)CN1CCCC(c2cncc(-c3cccc(Cl)c3)n2)C1 (stereo not given),1.62%
8,COc1ccc(C(=O)N2C[C@@H](C(=O)O)[C@H](c3cccc(F)c3)C2)c(O)c1,7.03%
9,CC1=Nc2c(c(=O)[nH]n2C2CCCC2)C(c2ccc(O)cc2)S1 (stereo not given),5.95%
10,O=C(NCCO)c1coc(CN2CCN(c3ccccc3F)CC2)n1,-8.11%
11,Cc1nc(NCC2CC2)nc2c1COCC21CCN(CC(=O)N(C)C)C1 (stereo not given),4.87%
12,CC(C)(C)OC(=O)Cn1cccc(S(=O)(=O)N2CCCC2)c1=O,7.03%
13,Cc1ccc(C(C(=O)O)N2CCCN(Cc3ccccn3)CC2)c(F)c1 (stereo not given),8.11%
14,Cc1noc(C)c1C(=O)N1CCCC(c2nccn2Cc2cscn2)C1 (stereo not given),5.95%
15,COc1ccc2c(c1)OCC(CNC(=O)c1cc[nH]c1C)C2 (stereo not given),8.11%
16,CC1CCN(S(=O)(=O)c2cccn(CC(=O)NC(C)(C)C)c2=O)CC1,8.11%
17,CCCS(=O)(=O)CC(=O)N1CCCC1c1noc(C2CC2)n1 (stereo not given),7.03%
18,CC1=Nc2c(c(=O)[nH]n2C2CCCC2)C(c2cccnc2)S1 (stereo not given),7.03%
19,c1ccc(OC2COC3(CCN(Cc4ccccn4)CC3)C2)cc1 (stereo not given),0.54%
20,COc1ccccc1Oc1ncccc1CNC(=O)[C@@H](N)CCO,-12.4%
